Results on 8 molecules are retold here after PubChem BioAssay (NCI).

The panel holds about 83,000 compounds, 20% with a hit somewhere; the sample as a whole holds those more often.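 Percent growth is the endpoint: 0 to 100 indicates growth inhibition (40 means 60% inhibition), 0 means no net growth, and negative values indicate cell death.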 Unmarked numbers belong to inactive results. The source made the active and inactive calls. The calls were made as follows: active = growth percent below 10; inactive = the rest.

Among the test systems are NCI-H226 lung; NCI-H322M lung; HOP-62 NSCLC; NCI-H460 lung; NCI-H522 lung; A549/ATCC NSCLC; 786-0 renal; COLO 205 colon; DU-145 prostate; K-562 leukemia; MALME-3M melanoma; MDA-MB-231 breast; RXF 393 renal; SF-268 CNS; SF-295 CNS; SF-539 CNS; UACC-257 melanoma; M14 melanoma; HCT-15 colon.
Common to all, as to assay: NCI-60 one-dose screen, 48 h (100 = growth as untreated, 0 = no growth, -100 = all killed)
Holding throughout (details): 10 µM

As to `CCOC(=O)c1ccc(NC(=O)Nc2ncc(Cl)cc2Cl)cc1`, the growth was 95.3% in the assay on NCI-H226 lung; 99.3% in the assay on NCI-H322M lung; 104% with HOP-62 NSCLC; 93.3% in the assay with NCI-H460 lung; -37.6% (active) in the assay with NCI-H522 lung; 40.7% in the assay with A549/ATCC NSCLC. The growth with 786-0 renal is 92.9%; in the assay on COLO 205 colon, 130%; in the assay with DU-145 prostate it was 111%; in the assay with K-562 leukemia, 79.4%; with MALME-3M melanoma, 111%; with MDA-MB-231 breast it was 94%. Besides, the growth was 100% in the assay on RXF 393 renal; 104% in the assay with SF-268 CNS; 96.5% with SF-295 CNS; 96.2% in the assay with SF-539 CNS; 14.7% in the assay with UACC-257 melanoma; 94.7% with M14 melanoma. Further, in the assay on HCT-15 colon, the growth is 102%.
As to `CNc1ncc(-c2ccc(C(F)(F)F)cc2)c(NC2CCCCCC2)n1`, the growth with NCI-H226 lung was 70.3%; in the assay on NCI-H322M lung, 76.6%; in the assay with HOP-62 NSCLC, 92.6%; in the assay with NCI-H460 lung, 87.8%; in the assay with NCI-H522 lung, 57.6%; in the assay with A549/ATCC NSCLC it was 69.1%. Besides, the growth in the assay with 786-0 renal is 79.4%; in the assay with COLO 205 colon, 68.5%; with DU-145 prostate, 91%; with K-562 leukemia, 76.2%; in the assay on MALME-3M melanoma, 61.3%; in the assay on MDA-MB-231 breast, 92.8%. Also, the growth in the assay with RXF 393 renal is 80.6%; in the assay on SF-268 CNS it was 99.7%; in the assay with SF-295 CNS, 79.4%; with SF-539 CNS, 93.5%; in the assay on UACC-257 melanoma, 73.2%; in the assay on HCT-15 colon, 81.5%.
With `FC(F)(F)c1ccc(-c2cnc(Cl)nc2N2CCC3(CC2)OCCO3)cc1`, the growth with NCI-H226 lung is 94.4%; with NCI-H322M lung it was 91.7%; in the assay on HOP-62 NSCLC it was 97.2%; with NCI-H460 lung, 100%; in the assay with NCI-H522 lung, 63.2%; in the assay with A549/ATCC NSCLC, 90.2%. In addition, the growth was 95.5% in the assay on 786-0 renal; 93.2% in the assay with COLO 205 colon; 95.5% in the assay with DU-145 prostate; 93.2% with K-562 leukemia; 78.4% with MALME-3M melanoma; 102% in the assay on MDA-MB-231 breast. In addition, the growth with RXF 393 renal is 105%; with SF-268 CNS, 93.5%; in the assay with SF-295 CNS, 89.7%; in the assay with SF-539 CNS, 99.3%; with UACC-257 melanoma, 106%; in the assay on M14 melanoma, 96.6%. In the assay with HCT-15 colon, the growth is 93.6%.
Regarding `CCCC#CCN(CC)CC`, the growth in the assay with NCI-H226 lung was 107%; with NCI-H322M lung it was 108%; in the assay with HOP-62 NSCLC, 117%; with NCI-H460 lung, 107%; in the assay on NCI-H522 lung, 97.6%; in the assay on A549/ATCC NSCLC, 93.8%. Moreover, the growth was 100% in the assay on 786-0 renal; 110% in the assay with COLO 205 colon; 123% in the assay with DU-145 prostate; 103% in the assay with K-562 leukemia; 111% in the assay on MALME-3M melanoma; 109% with MDA-MB-231 breast. Moreover, the growth with RXF 393 renal is 112%; in the assay with SF-268 CNS, 111%; in the assay on SF-295 CNS, 80.2%; in the assay with SF-539 CNS, 99.6%; with UACC-257 melanoma, 93.6%; in the assay with M14 melanoma it was 108%. Further, the growth with HCT-15 colon was 99.6%.
In the case of `O=C1OCC2=C1C(c1cccc(Cl)c1)c1cc3c(cc1N2CCO)OCCO3` (centres undefined), the growth with NCI-H226 lung was -5.85% (active); in the assay on NCI-H322M lung, 35.3%; with HOP-62 NSCLC, 26.7%; with NCI-H460 lung, 0.852% (active); in the assay on NCI-H522 lung, -22.4% (active); in the assay on A549/ATCC NSCLC, 13.8%. Further, the growth with 786-0 renal was 23.7%; with COLO 205 colon, -26.9% (active); with DU-145 prostate, -35.6% (active); in the assay on K-562 leukemia it was 17.5%; in the assay on MDA-MB-231 breast, -3.22% (active); in the assay with RXF 393 renal, 33.9%. In addition, the growth is 23.1% with SF-268 CNS; -16.5% (active) with SF-295 CNS; -3.57% (active) in the assay on SF-539 CNS; 44.6% with UACC-257 melanoma; 12.9% in the assay on M14 melanoma; 8.81% (active) with HCT-15 colon.
As for `O=C(CSSCC(=O)c1ccc(Cl)cc1)c1ccc(Cl)cc1`, the growth with NCI-H226 lung is 88.6%; with NCI-H322M lung, 72.2%; with HOP-62 NSCLC, 78.6%; in the assay on NCI-H460 lung, 35.8%; with NCI-H522 lung, 58%; with A549/ATCC NSCLC it was 63.6%. The growth was 85.9% with 786-0 renal; 104% in the assay with COLO 205 colon; 94.4% in the assay with DU-145 prostate; 52.9% with K-562 leukemia; 39.7% in the assay with MALME-3M melanoma; 92.8% in the assay on MDA-MB-231 breast. The growth with RXF 393 renal is 99.7%; in the assay with SF-268 CNS it was 61%; in the assay on SF-295 CNS, 35.9%; with SF-539 CNS, 68.4%; in the assay with UACC-257 melanoma, 59.2%; in the assay on M14 melanoma, 82.2%. Further, in the assay on HCT-15 colon, the growth is 87.2%.
`COc1ccc(-c2nn(-c3cccc(NC(=O)c4cccc(C(F)(F)F)c4)c3)cc2-c2ccncc2)cc1Cl`: the growth in the assay with NCI-H226 lung was 52.1%; with NCI-H322M lung, 47.3%; with HOP-62 NSCLC, 41.9%; in the assay on NCI-H460 lung, 8.19% (active); with NCI-H522 lung, -20.1% (active); with A549/ATCC NSCLC it was 19.8%. For the same molecule, the growth in the assay on 786-0 renal is 17.1%; in the assay with COLO 205 colon, 17.3%; in the assay on DU-145 prostate, 50.5%; with K-562 leukemia, 14.8%; in the assay on MALME-3M melanoma, 12.6%; in the assay with MDA-MB-231 breast it was 9.03% (active). Further, the growth in the assay on RXF 393 renal was 19.4%; with SF-268 CNS, 37.5%; in the assay with SF-295 CNS, -10.7% (active); in the assay on SF-539 CNS, -39.6% (active); with UACC-257 melanoma it was 25.5%; in the assay with M14 melanoma, 7.66% (active). For the same molecule, the growth in the assay on HCT-15 colon was 26.9%.
Take `COc1cc(/C(=C2/O[C@@H]([C@H]3COC(C)(C)O3)[C@H]3OC(C)(C)O[C@@H]23)c2ccc3ccccc3c2)cc(OC)c1OC`: the growth in the assay with NCI-H226 lung was 66.9%; in the assay on NCI-H322M lung, 55.1%; in the assay on HOP-62 NSCLC, 48%; in the assay on NCI-H460 lung, 43.4%; in the assay with NCI-H522 lung, 8.05% (active); with A549/ATCC NSCLC, -9.4% (active). Further, the growth in the assay on 786-0 renal was -1.42% (active); in the assay on COLO 205 colon it was 66.9%; with DU-145 prostate, 2.86% (active); in the assay with K-562 leukemia it was 28.1%; in the assay with MALME-3M melanoma it was -25.4% (active); with MDA-MB-231 breast, 13.6%. Besides, the growth was -16.9% (active) in the assay on SF-268 CNS; 46.6% with SF-295 CNS; 26.4% in the assay on SF-539 CNS; 45.9% in the assay on UACC-257 melanoma; 62.8% in the assay with M14 melanoma; 59.7% in the assay with HCT-15 colon.
